The full list was thinned out, with hits kept by preference.
RBX1-CUL1 inh – inhibitors of human ROC1-CUL1 ubiquitin ligase activity; P62877+Q13616; in vitro K48 di-Ub FRET, acceptor:donor ratio, 45 min; inhibition, % at 10 µM; 140,000 compounds, 0.6% hits; AID 1347404; in the data active = inhibition above about 25%
Target sequence (P62877 whole entry, looked up): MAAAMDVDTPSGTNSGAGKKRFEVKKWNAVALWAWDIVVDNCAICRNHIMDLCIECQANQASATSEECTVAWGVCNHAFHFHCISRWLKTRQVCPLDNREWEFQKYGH
Target sequence (Q13616 whole entry, looked up): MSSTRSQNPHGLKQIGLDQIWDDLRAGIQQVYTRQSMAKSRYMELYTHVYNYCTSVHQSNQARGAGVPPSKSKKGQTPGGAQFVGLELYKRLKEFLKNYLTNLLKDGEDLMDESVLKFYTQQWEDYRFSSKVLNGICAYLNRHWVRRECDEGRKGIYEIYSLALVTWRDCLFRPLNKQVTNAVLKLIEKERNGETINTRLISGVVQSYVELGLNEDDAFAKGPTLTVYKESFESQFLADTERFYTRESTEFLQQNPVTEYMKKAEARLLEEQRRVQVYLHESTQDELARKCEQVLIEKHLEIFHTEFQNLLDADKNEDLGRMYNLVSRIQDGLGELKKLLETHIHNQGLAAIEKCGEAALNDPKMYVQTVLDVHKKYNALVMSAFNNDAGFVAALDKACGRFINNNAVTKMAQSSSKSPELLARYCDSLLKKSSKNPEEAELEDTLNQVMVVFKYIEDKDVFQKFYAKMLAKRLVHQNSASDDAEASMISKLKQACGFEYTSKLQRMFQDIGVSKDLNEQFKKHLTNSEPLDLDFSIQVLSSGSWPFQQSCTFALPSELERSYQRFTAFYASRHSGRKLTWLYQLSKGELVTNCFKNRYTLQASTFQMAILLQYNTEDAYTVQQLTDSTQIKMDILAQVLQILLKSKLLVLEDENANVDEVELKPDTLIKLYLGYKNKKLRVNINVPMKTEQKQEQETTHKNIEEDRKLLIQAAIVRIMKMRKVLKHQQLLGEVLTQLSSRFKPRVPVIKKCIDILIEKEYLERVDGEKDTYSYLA
* marks the source's active call; other numbers are inactive results.

SMILES | RBX1-CUL1 inh
CC1=NN(c2ccc(C(=O)O)cc2)C(=O)/C1=C/c1cc(C(C)(C)C)c(O)c(C(C)(C)C)c1 | 12.1
c1ccc(C(OCCNC2=NCCN2)c2ccccc2)cc1 | 2.9
O=C(CCc1ccccc1)NNS(=O)(=O)c1ccc([N+](=O)[O-])cc1 | 1.0
CN1C(=O)C=C(c2ccccc2)CC1=O | 98.6*
Cc1cccc(C)c1NC(=O)C(CC(C)C)N1C(=O)c2ccccc2C1=O (stereo unspecified) | 0.5
CCOc1c(I)cc(I)cc1/C=C1/C(=O)N(c2ccc(Cl)c(Cl)c2)N=C1C | -2.4
C=CCn1nnc(NC(=O)CCC)n1 | 3.5
Nc1nc(-c2cccc(Br)c2)cs1 | 5.1
N#C/C(=C\c1ccco1)C(=O)c1cccs1 | 57.2*
CCC1CCc2c(sc3nc(SCc4ccc([N+](=O)[O-])cc4)n(-c4ccccc4)c(=O)c23)C1 (stereo unspecified) | 6.0
O=C(NC1CCCCC1)c1ccc(OCC2CCCO2)c(Br)c1 (stereo unspecified) | 4.1
Nc1ccc(-n2ccnc2)c(Cl)c1 | -2.4
Cc1ccc(C)c(NC(=O)CCn2nc(C)c3c(C)n(-c4ccccc4)nc3c2=O)c1 | 33.7*
C=CCN1N=C(C(C)(C)C)Cn2c1nc1c2c(=O)n(CC)c(=O)n1C | 4.8
COc1ccc(NC(=O)c2nn(C)c3c2CSc2ccc(C)cc2-3)cc1OC | 6.2
O=C1/C(=C\c2ccco2)SC(=S)N1c1cccc(O)c1 | 9.1
O=C(CCc1cnccn1)N1CCCC(CCc2ccc(F)cc2F)C1 (stereo unspecified) | -9.9
CCc1ccc(/C=C2\C(=O)NN(c3ccc(Cl)c(Cl)c3)C2=O)cc1 | 81.1*
CCOC(=O)c1cccc(NS(=O)(=O)c2cc3[nH]c(=O)c(=O)[nH]c3cc2C)c1 | -1.1
CCCCOc1ccc(/C=C2/C(=O)N(c3cccc(Cl)c3C)N=C2C)cc1OC | 16.6
Cc1cc(Br)ccc1NC(=O)CN1CCC(C)CC1 | 97.8*
CC1(C)CC(=O)C(C=Nc2ccc(N=CC3C(=O)CC(C)(C)CC3=O)c(O)c2)C(=O)C1 | 3.4
COc1ccc(S(=O)(=O)Nc2ccc(-c3cn4c(C)csc4n3)cc2)cc1 | 2.5
FC(F)(F)c1cc(-c2cccs2)nc2sc3c(=S)nc[nH]c3c12 | 3.5
CCCCOC(=O)c1cc(-c2ccc(CC3=NC(=S)NC3=O)o2)ccc1Cl | 1.4
SMILES | RBX1-CUL1 inh
CCC(C)NC1CCN(c2ccc(NC(=O)c3ccc(C)cc3C)cc2)CC1 (stereo unspecified) | -7.4
CC1(C)OCC(C2OC(C)(C)OC2C(O)c2nc3ccccc3n2N)O1 (stereo unspecified) | 1.1
CCOC(=O)c1c(-c2ccc(F)cc2)csc1NC(=O)CSc1nc2ccccc2c(=O)n1-c1ccccc1 | 4.2
COC(=O)c1ccc(/C=C2\SC(=S)N(CO)C2=O)cc1 | 3.8
Cc1cc(C(=O)O)ccc1-c1ccc(/C=C2\SC(=O)N(CC(=O)N3CCOCC3)C2=O)o1 | 0.1
Cc1ncc(CN2CCCC2C(=O)Nc2cccc(-c3ccc(F)cc3)c2)[nH]1 (stereo unspecified) | -6.7
COc1ccc(/C=C2\C(=O)NN(c3ccc(F)cc3)C2=O)cc1 | -3.6
COC(C)(C)CC(=N)C(=O)c1ccccc1 | 7.8
O=C1N=C(Cc2ccc(-c3ccccc3)o2)C(=O)N1Cc1ccc(Cl)cc1 | 5.6
COc1ccccc1-c1cc(-c2ccccc2)nc(-c2cc(Cl)ccc2O)c1 | 1.9
Cc1ccc(-c2cc(C(=O)Nc3sc4c(c3C(N)=O)CCC(C(C)(C)C)C4)c3ccccc3n2)o1 (stereo unspecified) | -1.6
CN(C)C(Cl)=NC1=C(C#N)C(c2ccc(Cl)cc2)C(C#N)=C(N=C(Cl)N(C)C)S1 (stereo unspecified) | 7.8
CN1C(=O)C(c2cccc(Cl)c2)C(=O)c2ccccc21 (stereo unspecified) | -13.1
COc1cc(/C=C2\C(=O)N(c3ccccc3Cl)N=C2C)cc(I)c1O | 77.7*
CCOC(=O)C1=C(c2ccccc2)N=c2s/c(=C/c3ccccc3O)c(=O)n2C1c1ccc2c(c1)OCO2 (stereo unspecified) | 0.2
O=C(O)c1cc(Nc2c([N+](=O)[O-])cc3c4c(cccc24)C(=O)OC3=O)ccc1O | 26.9*
Cc1ccc(C2=CSC3=NN=C(c4ccccc4)C(c4ccccc4)N23)cc1 (stereo unspecified) | 2.2
CCc1ccc(C2CC(=O)c3c(ccc4ccccc34)N2)cc1 (stereo unspecified) | 8.3
O=C1NC(=S)N(c2ccc(Cl)cc2)C(=O)/C1=C/c1cccn1-c1cccc(C(=O)O)c1 | 25.4*
CC(C)C(C(=O)O)N1C(=O)/C(=C\c2ccco2)SC1=S (stereo unspecified) | 101.9*
CCOc1ccccc1C(c1c(C)[nH]n(-c2ccccc2)c1=O)c1c(C)[nH]n(-c2ccccc2)c1=O | 45.6*
COCC(=O)Nc1cc(C(=O)N[C@@H]2CCCC[C@H]2c2ccccc2)cc2nc(-c3cccnc3)n(C)c12 | 6.4
Cc1ccccc1NC(=O)CN1C(=O)S/C(=C/c2ccccc2)C1=O | -0.6
COc1cccc(C(C2C(=O)Oc3ccc(C)cc3C2=O)C2C(=O)Oc3ccc(C)cc3C2=O)c1 (stereo unspecified) | -5.6
COc1cc(/C=C2\C(=O)NN(c3ccc(F)cc3)C2=O)ccc1O | -1.8
SMILES | RBX1-CUL1 inh
CSc1cc(-c2ccccc2)nc(N)n1 | 5.0
O=C1S/C(=C\c2cc(Br)cc(Cl)c2O)C(=O)N1Cc1ccc(F)cc1 | 39.9*
CCOc1ccc(CCNC(NC(=O)c2ccc(Cl)cc2)(C(F)(F)F)C(F)(F)F)cc1OCC | -1.8
CCOc1cc(/C=C2/C(=O)NN(c3ccc(C(=O)OC)cc3)C2=O)cc(Br)c1OC(C)=O | 18.8
COc1ccc(OC)c(NC(=O)c2c(NCc3ccc(C)o3)sc3c2CCCCC3)c1 | 30.2*
CCCCCc1c(C)nc(SCc2ccccc2)[nH]c1=O | -4.5
COc1cccc(C2SCCCS2)c1O | 8.2
CCOc1ccc2cc(S(=O)(=O)O)ccc2c1N | 8.0
CCn1c(C)nc([N+](=O)[O-])c1Sc1ccc(C)cc1 | -5.2
COC(=O)c1c(C)sc(-c2c(-c3ccc4c(c3)OCCO4)[nH]c3c2c(=O)n(C)c(=O)n3C)c1O | 12.7
CNCC1COc2ccccc2O1 (stereo unspecified) | -1.5
COc1c(Cc2ccccc2)c(=O)oc2ccccc12 | 1.3
CCN1C(=O)/C(=C/c2ccc(-c3ccc(Cl)c(C(=O)O)c3)o2)C(=O)NC1=S | 87.1*
Cc1c(CC(=O)NCC(N)=O)c2c(n1CCc1ccccc1)CCCC2=O | 9.2
CN1C(=O)C(C=NCc2ccccc2)c2ccccc21 (stereo unspecified) | -2.4
Cc1cccc(OCCCOc2ccccc2/C=C2\C(=O)NN(c3ccccc3)C2=O)c1 | 32.2*
CCOc1cc(-c2ccc3c(c2)OCO3)cc(=Nc2cccc(OC)c2)c2c(C)oc(C)c12 | 0.5
CCC(CC)C(=O)N1c2ccccc2C(C)(c2ccccc2)CC1(C)C (stereo unspecified) | 27.8*
Cc1[nH][nH]c(=O)c1C(c1ccccc1I)c1c(C)[nH][nH]c1=O | -5.2
CCC(C)CNC(=O)c1coc(CN2CCN(c3ncccn3)CC2)n1 (stereo unspecified) | 1.8
O[C@H]1[C@H](N2CCCN(c3ccccc3)CC2)c2ccccc2C12CCNCC2 | 7.9
CCOc1cc(C(c2c(C)[nH][nH]c2=O)c2c(C)[nH][nH]c2=O)cc(Br)c1OCc1cccc2ccccc12 | 26.0*
N#CC1C(=N)Oc2n[nH]c(-c3ccc(C4CCCCC4)cc3)c2C1c1cc(Br)c(O)c(Br)c1 (stereo unspecified) | 9.3
O=C1NC(=S)N(c2ccc(Br)cc2)C(=O)/C1=C/c1ccc(Sc2nc3ccccc3[nH]2)o1 | 107.6*
COc1ccccc1OC(=O)C1CC1 | 9.7
O=C(O)c1ccc(-c2ccc(/C=C3\SC(=O)N(Cc4ccc(F)cc4)C3=O)o2)cc1Cl | 91.8*

Assay outcomes deposited in PubChem by Pan Lab, Icahn School of Medicine at Mount Sinai.
